Test results reported in PubChem BioAssay AID1117319 (Southern Research Institute, 2015).
“And” between values parts separate entries of the source, which are not always exact repeats. Identical values can stand only once. In all, about 260,000 compounds went through this assay and about 1,500 (0.58%) were called active. Not shown: some 5% with an inconclusive outcome. The list is a sample of the results. Measured potencies and affinities stand elsewhere. A number with no mark means an inactive call.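 How the source made its calls: active means inhibition above a set limit at one or more doses, reproduced on every date tested; inconclusive means results disagree between test dates, or hit never tested in dose response; inactive means the rest.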

The compounds below were run against Virion infectivity factor (Human immunodeficiency virus type 1 group M subtype B (isolate BH10)) + Virion infectivity factor (Human immunodeficiency virus type 1 group M subtype B (isolate BRU/LAI)) + Virion infectivity factor (Human immunodeficiency virus type 1 group M subtype B (isolate PCV12)) + Virion infectivity factor (Human immunodeficiency virus type 1 group M subtype B (isolate HXB2)) + DNA dC->dU-editing enzyme APOBEC-3G (Homo sapiens) (UniProt P69720+P69721+P69722+P69723+Q9HC16) (assay: HIV-1 Vif–A3G interaction blockers – biochemical, TR-FRET, GST-Vif 1-94, biotin-A3G peptide, dose response retest, primary screen (AID 1117319;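 further: Vif residues 1-94 fused to GST binding biotinylated APOBEC3G peptide 110-148; 0% = full assay without inhibitor and 100% = GST in place of GST-Vif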)). Settings: TR-FRET GST-Vif / biotin-A3G peptide binding; hits give high values.
In the case of `COCCN(C(=O)COC(=O)CSc1cc(C)ccc1C)c1c(N)n(Cc2ccccc2)c(=O)[nH]c1=O`, the inhibition is reported as -5.52%. `CC(=O)Nc1ccc2c(c1)OCCO2` gave an inhibition of -3.04%. Compound `CC(=O)Nc1ccc2c(c1)OCCOCCOc1cc(NC(C)=O)ccc1OCCOCCOCCO2` has an inhibition of 30.1%. For `COc1ccc(-n2cccc2/C=C/[N+](=O)[O-])cc1`, the inhibition was 20.8%. In the case of `O=C(O)c1cccc(-n2cccc2C=C2C(=O)c3ccccc3C2=O)c1`, the inhibition is reported as 29.9%. `CC(C)[C@H](NC(=O)OCc1ccccc1)C(=O)OCC(=O)N1CCN(c2ccc(F)cc2)CC1` gave an inhibition of -1.08%. `CCNc1nc(ON=C(C)C)nc(N(C)C)n1` showed an inhibition of -7.57%. `CCC(C)NC(=O)c1ccc(CSCc2ccccc2Cl)o1` (stereo unspecified) showed an inhibition of 2.45%. In the case of `COc1ccc(OC)c(Nc2nc(-c3sc(N)nc3C)cs2)c1`, the inhibition is reported as 7.55%. `COc1ccc(OC)c(Nc2nc(-c3cccs3)cs2)c1` gave an inhibition of 3.68%. Work on `Cc1ccc(C2/C(=C(\O)c3ccc4c(c3)OCCO4)C(=O)C(=O)N2CC2CCCO2)cc1` (stereo unspecified) yielded an inhibition of -0.97%. In the case of `COc1ccc(/C(C)=N/NC(=O)CNC(=O)c2cccnc2)c(OC)c1`, the inhibition is reported as 3.46%. For `COc1ccc(OC)c(NC(=O)NC2CCCCCCC2)c1`, the inhibition was -6.56%. In the case of `COc1ccccc1C(=O)N1CCCC(c2nc(-c3cc(OC)c(OC)c(OC)c3)no2)C1` (stereo unspecified), the inhibition is reported as -8.18%. `CC1=C(C(=O)Nc2ccccc2C)C(c2ccc(C)o2)n2c(s/c(=C/c3ccccc3)c2=O)=N1` (stereo unspecified) gave an inhibition of 29.2%. `CC1=C(C(=O)Nc2ccccc2)C(c2ccc(C)o2)n2c(s/c(=C/c3ccccc3)c2=O)=N1` (stereo unspecified) showed an inhibition of 12.7%. `CCOC(=O)C1=C(c2ccccc2)N=c2s/c(=C\c3cccc(O)c3)c(=O)n2C1c1cccs1` (stereo unspecified) was tested, and the inhibition was -2.23% and -5.42%. `COc1ccc(C2C(C(C)=O)=C(C)N=c3s/c(=C\c4ccco4)c(=O)n32)c(OC)c1` (stereo unspecified) showed an inhibition of 31.2%. In the case of `CCOC(=O)C1=C(C)N=c2s/c(=C/c3ccccc3)c(=O)n2C1c1ccc(OC)c(OC)c1` (stereo unspecified), the inhibition is reported as 1.78%. In the case of `CCOC(=O)C1=C(c2ccccc2)N=c2s/c(=C\c3ccc(O)cc3)c(=O)n2C1c1cccs1` (stereo unspecified), the inhibition is reported as -10.4%. For `COc1cccc(CNC(=O)CSCc2cnn(-c3ccccc3)c2-n2cccc2)c1`, the inhibition was 2.53% and 7.19%. In the case of `CC(=O)c1cnc2n(c1=O)CCS2`, the inhibition is reported as -2.48%. `COc1ccc(C(CC(=O)c2ccc(C)cc2)C(C#N)C#N)cc1OC` (stereo unspecified) gave an inhibition of -6.99%. With `O=C(O)CCCNC(=O)OCc1ccccc1` the inhibition was -2.72%. `CC1CCN(S(=O)(=O)c2ccc(S(=O)(=O)NCC3COCCO3)cc2)CC1` (stereo unspecified) showed an inhibition of 8.23%. For `CCNS(=O)(=O)c1ccc(CCC(=O)O)cc1`, the inhibition was -1.11%. Compound `CCN(CC)S(=O)(=O)c1ccc(N2CC(C(=O)NCCC3=CCCCC3)CC2=O)cc1` (stereo unspecified) has an inhibition of -3.38%. `Cc1ccc(S(=O)(=O)N2CCN(Cc3ccccn3)CC2)cc1` was tested, and the inhibition was 0.21%. `CC(=O)Nc1ccc(S(=O)(=O)N2CCN(c3ccccn3)CC2)cc1` was tested, and the inhibition was 25%. Compound `O=C(O)/C(=C\c1cn(-c2ccccc2)nc1-c1cccnc1)NC(=O)c1ccccc1` has an inhibition of -1.44%. `Cc1cccc(OCc2n[nH]c(=S)n2-c2ccccc2)c1` was tested, and the inhibition was 1.89%. In the case of `Cc1ccc(OCc2n[nH]c(=S)n2-c2ccccc2)cc1C`, the inhibition is reported as -3.72%. Compound `O=C(CN1CCN(C(=O)c2ccccc2)CC1)Nc1cc(S(=O)(=O)N2CCCC2)ccc1Cl` has an inhibition of -24.1%. Compound `COC(=O)C1=C(C)NC(C)=C(C(=O)OC)C1C(=O)OCc1nc2cc(C(=O)OC)ccc2c(=O)[nH]1` has an inhibition of -5.82%. `Cc1ccc(-c2nc(N)n(S(=O)(=O)c3ccc(C)cc3)n2)cc1` showed an inhibition of 0.67%. With `O=C(C1CC=CCC1)N1CCN(S(=O)(=O)c2ccc(F)cc2)CC1` (stereo unspecified) the inhibition was -4.47%. Work on `CC(C)C1Nc2ccc(S(N)(=O)=O)cc2C2C=CCC21` (stereo unspecified) yielded an inhibition of 30.5%. Work on `CC(OC(=O)c1n[nH]c2ccccc12)C(=O)NC1CCCCC1C` (stereo unspecified) yielded an inhibition of 1.37%. For `CCOC(=O)N1CCN(c2ccc([N+](=O)[O-])cc2)CC1`, the inhibition was 0.75%. In the case of `CCOC(=O)N1CCN(c2ccc(Cl)cc2)CC1`, the inhibition is reported as -2.77%. Compound `CCc1ccccc1NC(=S)N(CCCN(C)C)Cc1cc2cc3c(cc2[nH]c1=O)OCO3` has an inhibition of -0.74%. With `Clc1ccc(Oc2nc(N3CCOCC3)nc(N3CCOCC3)n2)c(C2CCCCC2)c1` the inhibition was -3.78%. In the case of `O=C(NC1CC1)c1ccc2c(c1)C1C3CCC(C3)C1C(c1ccccc1)N2` (stereo unspecified), the inhibition is reported as 3.47%. `CCN(C(=O)c1ccc(Cl)c([N+](=O)[O-])c1)c1ccccc1` was tested, and the inhibition was 3.48%. In the case of `O=C(O)c1ccc(N2C(=O)CSC2c2cccc([N+](=O)[O-])c2)cc1` (stereo unspecified), the inhibition is reported as -1.67%. `CCN(CC(=O)Nc1ccc(NC(C)=O)cc1)C(=O)c1ccc(N2CCC(C)CC2)c([N+](=O)[O-])c1` was tested, and the inhibition was 3.59%. In the case of `O=C(O)c1cccc2c1-c1c(cccc1[N+](=O)[O-])C2`, the inhibition is reported as -2.94%. `O=C(O)C1CCC(NSc2ccccc2[N+](=O)[O-])CC1` (stereo unspecified) showed an inhibition of -7.35%. In the case of `CC(C)Cc1cc(C(=O)Nc2cc(C(F)(F)F)ccc2Cl)no1`, the inhibition is reported as 14.1%. With `C=Cc1ccc(CSc2cc(C)nc3nc(C)nn23)cc1` the inhibition was -4.49%. `Cc1ccc(CNc2ccc3c(c2)ncn3C(C)C)cc1` gave an inhibition of 15.2%. With `CC(C)(C)c1ccc(C(=O)C2CCCN(C(=O)CN3CCCC3=O)C2)cc1` (stereo unspecified) the inhibition was -3.41%. Compound `Cc1ccc(NC(=O)CCCN2C(=O)C(c3ccccc3)Oc3cccnc32)c(C)c1` (stereo unspecified) has an inhibition of -3%. `COc1ccc(C(=O)N/C(=C\c2ccco2)C(=O)OCc2ccco2)cc1` showed an inhibition of 19.9%. `CCCCOc1ccc(C(=O)N/C(=C\c2ccc(OC)cc2)C(=O)OCc2ccco2)cc1` showed an inhibition of -1.87%. Compound `COc1ccc2c(c1)NC(C)(C)C=C2C` has an inhibition of 32.2%.
